Eya2 phos inh: blocks the phosphatase activity of human Eya2; 330,000 compounds, 0.006% hits; O00167; recombinant Eya2, OMFP fluorescence dephosphorylation (OMFP is methylfluorescein phosphate); Potency, µM (series often up to 76.9 µM), hits mostly inhibitors
Target sequence (O00167 whole entry, looked up): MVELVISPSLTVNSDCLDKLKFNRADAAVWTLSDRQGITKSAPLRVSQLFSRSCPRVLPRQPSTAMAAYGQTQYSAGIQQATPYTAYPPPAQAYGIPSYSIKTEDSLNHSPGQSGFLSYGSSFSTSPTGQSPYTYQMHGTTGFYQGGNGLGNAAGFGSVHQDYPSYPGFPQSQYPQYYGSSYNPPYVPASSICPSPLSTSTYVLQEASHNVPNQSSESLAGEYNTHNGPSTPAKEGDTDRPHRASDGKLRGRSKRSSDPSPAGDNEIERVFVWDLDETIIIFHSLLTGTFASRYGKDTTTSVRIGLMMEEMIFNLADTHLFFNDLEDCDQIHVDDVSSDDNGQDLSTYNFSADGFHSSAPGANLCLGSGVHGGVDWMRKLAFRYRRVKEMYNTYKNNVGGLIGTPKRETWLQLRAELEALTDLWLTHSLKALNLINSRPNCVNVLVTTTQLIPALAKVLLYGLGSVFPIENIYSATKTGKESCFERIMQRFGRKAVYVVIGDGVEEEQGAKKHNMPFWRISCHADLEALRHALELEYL
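Eya2 protein (added as 0.2 uM solution) was preincubated with compound for 10 min at ambient temperature in 50 mM HEPES pH 7.5, 50 mM NaCl, 5 uM MgCl2, 0.05% BSA, 1 mM DTT. OMFP (added at 50 uM) then reacted 10 min; fluorescence read at 485/525 nm.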
TrxR1 inh: blocks rat thioredoxin reductase 1; O89049; recombinant rTrxR1, NADPH fluorescence consumption, selenite substrate; Potency, µM (doses to about 114 µM), actives largely listed as inhibitors; 390,000 compounds, 1% hits; further: nearly all actives have a fitted effect of over 65% in size
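Rat TrxR1 (90 nM in the dispensed reagent) was pre-reduced with 400 uM NADPH for 5 min at room temperature, then incubated with compound for 15 min. After 400 uM selenite was added, NADPH fluorescence (Ex 340/Em 450 nm) was followed for 8 min.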
TrxR1 substrate: substrates of rat thioredoxin reductase 1; 390,000 compounds, 0.01% hits; Potency, µM (highest dose often 114 µM); purified TrxR1 substrate turnover, NADPH consumption readout; O89049; further: nearly all actives have a fitted effect of over 50% in size
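Rat TrxR1, dispensed at 90 nM, was prereduced with 400 uM NADPH (final) for 5 min at ~22 deg C, then incubated with compound 15 min before 400 uM selenite. A first-read NADPH fluorescence drop versus no-compound background flagged substrates.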
IDH1 R132H inh: human IDH1 R132H inhibition; O75874; IDH1-R132H enzyme, NADPH consumption, diaphorase/resazurin fluorescence; Potency, µM (top dose mostly 76.6 µM), most hits filed as inhibitors; 390,000 compounds, 0.093% hits; further: nearly all actives have a fitted effect of over 65% in size
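IDH1-R132H (0.5 ug/mL dispensed) in pH 7.5 Tris buffer was preincubated 30 min with compound, then given a substrate mix of 0.016 mM NADPH and 2 mM alpha-KG for 80 min at room temperature; remaining NADPH was read by diaphorase/resazurin fluorescence.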
FBPA coupling cs: coupling enzyme interference in Giardia aldolase counter-screen; coupling enzyme system counterscreen, AmpLite Red fluorescence; activity change, negative = inhibition, % at 58.2 µM, hits read low; 290,000 compounds, 0.67% hits; AID 2472; in the data active means activity change below about -30%
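Activity here indicates interference with the coupling reaction, not aldolase inhibition. Compounds at 57.5 uM final met coupling enzymes for 10 min at RT; substrate and AmpLite Red detection followed, with a 525/598 nm fluorescence read after 20 min.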
Hits are given with their value; . = inactive; ? = inconclusive; / = not tested or not shown; ! = not confirmed by another sample; [ ] = another dose, or the depositor's remark. Compounds with a hit are over-represented: about 1.5% of the library has one in this group of screens. Unless noted, the call rests on the fitted dose curve; in most records, active means well fitted curve in the direction sought with a large enough effect; inconclusive means small, poorly fitted or top-dose-only effect, or another doubt; inactive means no such curve, though single readings can be large; an effect the other way counts as inactive or inconclusive.

SMILES	Eya2 phos inh	TrxR1 inh	TrxR1 substrate	IDH1 R132H inh	FBPA coupling cs
Brc1ccc(C2Nc3cccc4cccc(c34)N2)cc1	/	?	.	.	/
CCCCCCCCCCCCCCCC[n+]1ccc(C)c2ccccc21	/	?	.	/	/
CC(=O)c1nnn(-c2cccc([N+](=O)[O-])c2)c1C	.	.	.	.	-38
Nc1ccc(N2CCCCC2)c2nonc12	.	?	50µM	.	-53
CC(C)CC(CSc1ccc(Br)cc1)N1CCN(C)CCC1=O (centres undefined)	/	.	.	/	.
O=C(Nc1ccc(Br)cn1)c1cnn2c1NC(=C1CC1)C=C2C(F)F	/	.	.	/	/
CC(O)(c1ccccc1)[N+]1(CC(=O)c2ccccc2)C=CC=C1 (centres undefined)	/	.	.	/	/
CCc1cc(-c2n[nH]c(C)c2-c2ccccc2Cl)c(O)cc1OC	.	.	.	.	-35
O=C(O)COc1cccc2c1CCC=C2CCO/N=C(\c1ccccc1)c1cccnc1	/	/	/	/	.
O=C(CSc1nnc2c3ccccc3c3ccccc3c2n1)Nc1ccccc1	.	/	/	/	-43.8
Cn1c(SCC(=O)NCc2ccco2)nnc1-c1ccc(NC(=O)c2ccccc2)cc1	/	.	.	/	/
NS(=O)(=O)c1ccc(N/N=C/c2ccc(O)cc2O)c([N+](=O)[O-])c1	.	.	.	.	.
O=C1ON=C(c2ccccc2)/C1=C/c1cccnc1	.	.	.	.	.
COC(=O)CCC(=O)OC1(C)C(=O)C2=CN(CCCOC(C)C)C(c3ccc(OC)cc3)=CC2=C(Br)C1=O (centres undefined)	.	.	.	.	-41
Nc1ccc(N2CCCCC2)cc1N1CCCCC1	.	?	.	.	.
Nc1c(N2CCCC2)cc(Cl)c2nonc12	.	25µM	.	.	-34
O=C1ON=C(c2ccc(Cl)c([N+](=O)[O-])c2)/C1=C/c1cccc([N+](=O)[O-])c1O	.	.	.	.	/
OCC1OC(/C=C\c2ccccc2)C=CC1Oc1ccc2c(c1)OCO2 (centres undefined)	/	/	/	/	.
CN(C)c1ccc(C2=Cc3ccccc3C2)cc1	/	?	.	/	/
Cc1[nH][nH]c(=O)c1C(c1ccc(-c2ccc(F)cc2)o1)c1c(C)[nH][nH]c1=O	.	?	.	.	-36.8
COC(=O)c1sc(N)c(C(=O)OC)c1Cn1ncc(Cl)c(Cl)c1=O	.	2.5µM	.	.	.
Cc1oc2c(c1C(=O)NCc1cccnc1)C(=O)c1ccccc1C2=O	.	.	.	.	.
O=C(O)/C=C\C(=O)NNC(=O)c1cc(-c2ccccc2)n[nH]1	.	.	.	.	.
CN(C)c1ccc(/C=C2\C=Cc3ccccc32)c(Cl)c1	/	.	.	/	/
CCCOc1ccc(C(=O)CCNC(Cc2c[nH]c3ccccc23)C(=O)O)cc1 (centres undefined)	.	1.8µM	.	.	.
SMILES	Eya2 phos inh	TrxR1 inh	TrxR1 substrate	IDH1 R132H inh	FBPA coupling cs
CC(=O)N(C1=C(N)C(=O)c2ccccc2C1=O)c1ccccc1	.	.	.	.	-34.1
O=C(c1cc2cc(Cl)ccc2[nH]1)N1CCN(C(=O)c2ccco2)CC1	.	50µM	.	.	/
CC(=O)CCc1oc2ccc(NC(C)=O)cc2c1-c1ccc(C)o1	.	20µM	.	.	.
O=C(CC(=O)N/N=C/c1ccccc1)NCc1ccccc1	.	.	.	.	-40
C[C@H]1Cc2c(-c3ccccc3)nc3c(c2CO1)CN(C(=O)Nc1cccc(C#N)c1)CC3	/	/	/	/	.
NCCCC[C@H]1CNC(=O)C(=O)N1CCCCC1CCCCC1	.	.	.	.	.
CCN(CC)C(=O)CSc1nc(-c2ccc(C)cc2)nc2c1Cc1c(CO)cnc(C)c1O2	/	20µM	.	.	/
Cc1cc(SCC(=O)NC(=O)NCc2ccco2)nc2ccccc12	.	70.8µM	.	.	.
Cc1ccc(-c2cc(-c3ccc(C)o3)nc(N)c2C#N)cc1	.	50µM	.	.	.
Cc1nnc(N/N=C/c2c(Cl)cccc2Cl)n1N	.	.	.	.	.
COC(=O)CCCC1=CC2=CC(=O)C(C)(OC(=O)c3cccs3)C(=O)C2=CN1C1CCCCC1 (centres undefined)	.	.	.	.	-41!
CC12C=CC(=O)C=C1CCC1C2CCC2(C)C(C(=O)CO)CCC12 (centres undefined)	/	.	.	.	/
COc1ccc(C[C@@H]2OC3(C=CC(=O)C=C3)O[C@H]2Cc2ccc(OC)cc2)cc1	/	0.56µM	.	.	/
Cc1oc2ccc(O)c(CN3CCOCC3)c2c1C(=O)Nc1ccccc1	/	.	.	.	/
NCC(=O)N[C@@H](CCCN=C(N)N)C(=O)NCC(=O)N[C@@H](CC(=O)O)C(=O)N[C@@H](CO)C(=O)O	/	/	/	/	.
Cc1c(N=C2C=CC(=O)c3ccccc32)c(=O)n(-c2ccccc2)n1C	.	?	.	.	-52.0
COc1ccc2c(c1)NC(C)(C)C=C2C	.	.	.	.	-33
Cc1ccc(C2C(C#N)=C(N)Oc3c2oc(CO)cc3=O)o1 (centres undefined)	.	.	.	.	-38
Cc1ccc(-c2cc(-c3ccc4c(c3)OCO4)c(C#N)c(N)n2)o1	.	.	.	.	.
C/C(=N/NS(=O)(=O)c1ccc(Cl)cc1)c1ccncc1	.	25µM	.	.	.
Nc1nc2c(nc(N3CCOCC3)n2COCCO)c(=O)[nH]1	/	.[0.0914 µM]	.	/	/
Cc1ccc(-c2cc(-c3ccc(F)cc3)c(C#N)c(N)n2)o1	.	16µM	.	.	.
NCCCCCCNc1nc2c(N)ncnc2n1[C@@H]1O[C@@H]2COP(=O)(O)O[C@H]2[C@H]1O	/	/	/	/	.
C=CCN1C=C2C(=O)C(C)(OC(=O)C3CCCC3)C(=O)C=C2C=C1c1ccsc1 (centres undefined)	.	.	.	.	.
COC(=O)CCC(=O)OC1(C)C(=O)C2=CN(Cc3ccc(OC)cc3)C(c3ccc(OC)cc3)=CC2=C(Br)C1=O (centres undefined)	/	.	.	.	.

From PubChem
